Data taken from PubChem BioAssay (NCATS).
“And” between values parts separate entries of the source, which are not always exact repeats. Equal entries are not always repeated. Inconclusive results are not listed. The source made the active and inactive calls. Unless noted, calls follow the shape of the dose curve; as a rule, active = well fitted inhibition curve with a large enough effect; inconclusive = small, poorly fitted or top-dose-only effect; inactive = no such curve, though single readings can be large or run the other way.

Assays:
[1] = qHTS drug screen for cell cycle checkpoint inhibitors in PARPi-resistant BRCA-mutant ovarian cancer cell lines. (AID 1963452; calls by dose curve); conditions: PEO1/OlaR viability, CellTiter-Glo luminescence, 96 h; for Z-AUC: stronger effect = lower value
Method in brief: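 PEO1, PEO4 and PEO1/OlaR ovarian cancer cells, 600 per well, exposed 96 h at 37C to a dilution series. Viability read by CellTiter-Glo luminescence, normalized to DMSO and empty wells; activity summarized as Z-AUC.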

[2] = qHTS assay to identify inhibitors of the type 1 interferon - major histocompatibility complex class I in skeletal muscle: Counter screen cell viability and HiBit confirmation (AID 1347412); conditions: iHSKM muscle cells + IFN-b, HiBiT or CellTiter-Glo, 24 h; for activity change, negative = inhibition: at 45.9 µM (top of the series); as to activity change, negative = inhibition: % is scaled to controls: 0 for no effect and ±100 for the full control effect; as to all read-outs here: nearly all actives have a fitted effect of over 60% in size
Method in brief: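 Human myoblast knock-in line, 4.0 ng/ml IFN-beta stimulation, 24 h compound treatment. Endpoints: HiBiT lytic luminescence (HLA-B level) and CellTiter Glo (ATP). Dosing 12 concentrations, 3-fold steps, 46 uM highest final.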

[3] = measured here: PEO1 parental Z-AUC
Potency is read from the fitted curve at half-maximal effect.

With `CN(C(=O)CNC(=O)/C=C/c1cccc(Cl)c1)C1CCS(=O)(=O)CC1` the Z-AUC [1] was -0.555 (inactive), the Z-AUC [1, 3] was -0.958 and the Z-AUC ([1]; measured here: PEO4 Z-AUC) was -0.957.

For `CN1C(=O)N(c2cc(Cl)cc(Cl)c2)C(=O)[C@]12CN(Cc1cc(C(=O)O)cs1)C[C@H]2c1ccc(C#N)cc1`, the Z-AUC [1] was 0.948 (inactive), the Z-AUC [1, 3] was 1.08 and the Z-AUC ([1]; measured here: PEO4 Z-AUC) was 0.897.

With `NC(=S)N/N=C/c1ncccc1N` the Z-AUC [1] was 0.978 (inactive), the Z-AUC [1, 3] was 0.81 and the Z-AUC ([1]; measured here: PEO4 Z-AUC) was 0.897.

For `CC(=O)/C=C1/C(=O)N(C)c2ccccc21`, the Potency ([2]; HiBiT) was 19800 nM (active) and the activity change, negative = inhibition ([2]; Viability) was -2.06% (inactive).

In the case of `C/C=C(/C)C(=O)O[C@H]1C(C)=CC23C(=O)C(C=C(CO)[C@@H](O)[C@]12O)[C@H]1[C@@H](C[C@H]3C)C1(C)C` (some centres undefined), the Z-AUC [1] is reported as -0.0624 (inactive), the Z-AUC [1, 3] is reported as -0.301 and the Z-AUC ([1]; measured here: PEO4 Z-AUC) is reported as -0.581.

For `CCC(=C/[C@H](C)C/C=C/C(C)=C/[C@@H](C)C(=O)[C@@H](C)[C@H](O)[C@@H](C)C/C(C)=C/C(=O)O)/C=C/[C@@H]1OC(=O)C=C[C@@H]1C`, the Potency [1] was 6920 nM (active), the Z-AUC [1, 3] was -4.05 and the Z-AUC ([1]; measured here: PEO4 Z-AUC) was -3.51. The Potency ([2]; HiBiT) was 3.1 nM (active) and the activity change, negative = inhibition ([2]; Viability) was -3.47% (inactive).

For `COc1cc(=C2C=c3ccccc3=N2)[nH]/c1=C/c1[nH]c(C)cc1C`, the Z-AUC [1] was 0.716 (inactive), the Z-AUC [1, 3] was 0.368 and the Z-AUC ([1]; measured here: PEO4 Z-AUC) was 1.02. The activity change, negative = inhibition ([2]; HiBiT) was -23.6% (inactive) and the Potency ([2]; Viability) was 1250 nM (active).

With `CCS(=O)(=O)Nc1ccc(Oc2ccc(F)cc2F)c(-c2cn(C)c(=O)c3[nH]ccc23)c1` the Potency [1] was 38.9 nM (active), the Z-AUC [1, 3] was -1.41 and the Z-AUC ([1]; measured here: PEO4 Z-AUC) was -1.58. For the same compound, the Potency ([2]; HiBiT) was 55.7 nM (active) and the activity change, negative = inhibition ([2]; Viability) was -28.2% (inactive).

In the case of `C=C1/C(=C\C=C2/CCC[C@]3(C)[C@@H]([C@H](C)CCCC(C)(C)O)CC[C@@H]23)C[C@@H](O)C[C@@H]1O`, the Z-AUC [1] is reported as 0.612 (inactive) and 1.13 (inactive), the Z-AUC [1, 3] is reported as 0.475 and 0.837 and the Z-AUC ([1]; measured here: PEO4 Z-AUC) is reported as 0.77 and 1.19. For the same compound, the activity change, negative = inhibition ([2]; HiBiT) was -12.1% (inactive) and the activity change, negative = inhibition ([2]; Viability) was -5.56% (inactive).

In the case of `Cc1cc(O)c(-c2ccc([C@@H](C)CN)cc2)c2c1[nH]c(=O)c1sccc12`, the Z-AUC [1] is reported as -2.55 (inactive), the Z-AUC [1, 3] is reported as -2.78 and the Z-AUC ([1]; measured here: PEO4 Z-AUC) is reported as -2.98. The Potency ([2]; HiBiT) was 39.4 nM (active) and the activity change, negative = inhibition ([2]; Viability) was -14.1% (inactive).

With `Nc1nc2c(c(=O)[nH]1)N1CN(c3ccc(C(=O)N[C@@H](CCC(=O)O)C(=O)O)cc3)CC1CN2` (some centres undefined) the Z-AUC [1] was -1.54 (inactive), the Z-AUC [1, 3] was -1.06 and the Z-AUC ([1]; measured here: PEO4 Z-AUC) was -0.345. For the same compound, the activity change, negative = inhibition ([2]; Viability) was -12% (inactive).

With `NS(=O)(=O)Oc1ccc2c3c(c(=O)oc2c1)CCCCC3` the Z-AUC [1] was 0.451 (inactive), the Z-AUC [1, 3] was 0.12 and the Z-AUC ([1]; measured here: PEO4 Z-AUC) was -0.024.

In the case of `CC#CC(=O)N1CC[C@@H](n2c(=O)n(-c3ccc(Oc4ccccc4)cc3)c3c(N)ncnc32)C1`, the Z-AUC [1] is reported as 1.04 (inactive), the Z-AUC [1, 3] is reported as 0.828 and the Z-AUC ([1]; measured here: PEO4 Z-AUC) is reported as 1.1. For the same compound, the activity change, negative = inhibition ([2]; HiBiT) was -23.5% (inactive) and the activity change, negative = inhibition ([2]; Viability) was -0.0272% (inactive).

With `CO[C@H]1/C=C/O[C@@]2(C)Oc3c(C)c(O)c4c(O)c(c5c(c4c3C2=O)=NC2(CCN(CC(C)C)CC2)N=5)NC(=O)/C(C)=C/C=C/[C@H](C)[C@H](O)[C@@H](C)[C@@H](O)[C@@H](C)[C@H](OC(C)=O)[C@@H]1C` the Z-AUC [1] was 1.28 (inactive), the Z-AUC [1, 3] was 0.697 and the Z-AUC ([1]; measured here: PEO4 Z-AUC) was 0.909.

With `CC(C)n1c(/C=C/[C@H](O)C[C@H](O)CC(=O)O)c(-c2ccc(F)cc2)c2ccccc21` the Z-AUC [1] was 1.2 (inactive), the Z-AUC [1, 3] was 1.21 and the Z-AUC ([1]; measured here: PEO4 Z-AUC) was 1.13.

With `C[C@@H](O)[C@@H]1NC(=O)[C@H](CCCCN)NC(=O)[C@@H](Cc2c[nH]c3ccccc23)NC(=O)[C@H](Cc2ccccc2)NC(=O)[C@@H](NC(=O)[C@H](N)Cc2ccccc2)CSSC[C@@H](C(=O)N[C@H](CO)[C@@H](C)O)NC1=O` the Z-AUC [1] was 0.896 (inactive), the Z-AUC [1, 3] was 0.495 and the Z-AUC ([1]; measured here: PEO4 Z-AUC) was 0.728.

In the case of `O=c1cc(N2CCOCC2)oc2c(-c3ccc4c(c3)OCCO4)csc12`, the Z-AUC [1] is reported as -0.839 (inactive), the Z-AUC [1, 3] is reported as -0.602 and the Z-AUC ([1]; measured here: PEO4 Z-AUC) is reported as -0.553. The Potency ([2]; HiBiT) was 14000 nM (active).

In the case of `N#CCC1(n2cc(-c3ncnc4[nH]ccc34)cn2)CN(C2CCN(C(=O)c3ccnc(C(F)(F)F)c3F)CC2)C1`, the Z-AUC [1] is reported as -0.205 (inactive), the Z-AUC [1, 3] is reported as -0.513 and the Z-AUC ([1]; measured here: PEO4 Z-AUC) is reported as -0.617. For the same compound, the Potency ([2]; HiBiT) was 1570 nM (active) and the activity change, negative = inhibition ([2]; Viability) was 14.7% (inactive).

With `CN(C)Cc1ccc(S(=O)(=O)n2ccc(/C=C/C(=O)NO)c2)cc1` the Z-AUC [1] was 0.736 (inactive), the Z-AUC [1, 3] was 1.02 and the Z-AUC ([1]; measured here: PEO4 Z-AUC) was 1.35. For the same compound, the Potency ([2]; HiBiT) was 7010 nM (active) and the activity change, negative = inhibition ([2]; Viability) was -5.13% (inactive).

With `C/C=C1\NC(=O)[C@H]2CSSCCC=C[C@H](CC(=O)N[C@H](C(C)C)C(=O)N2)OC(=O)[C@H](C(C)C)NC1=O` the Potency ([2]; HiBiT) was 0.4 nM (active) and the activity change, negative = inhibition ([2]; Viability) was -27.6% (inactive).

With `Cc1cc(Oc2ccc3nc(COc4ccc(CC5SC(=O)NC5=O)cc4)n(C)c3c2)cc(C)c1N` (centres undefined) the Z-AUC [1] was -0.262 (inactive), the Z-AUC [1, 3] was 0.128 and the Z-AUC ([1]; measured here: PEO4 Z-AUC) was -0.444.
